CYP2C9 activ: increases human cytochrome P450 2C9 activity; activation factor at 5 µM; P11712; hit rate 1.4% among 96,000; recombinant CYP2C9, luciferin-H conversion, luminescence; stronger effect = higher value; factor 1 = untreated enzyme, 0 = blocked; AID 1024;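 active means activation factor of 2 or more for CYP2C9 at a 5 µM dose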;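 further: 0 = sulfaphenazole-blocked wells and 1 = vehicle-only wells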
PTK2B oligo ant: Pyk2 (human) oligomerization antagonism | Q14289 | Q293 cells, Pyk2 FERM NanoBiT luminescence; stronger effect = lower value | z-score (the deposit names both 25 µM and 10 µM) | hit rate 0.83% among 99,000 | AID 1347419;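 active means Z-score of -3 or lower, scaled per plate to the spread of control and sample wells; inactive means z-score above -3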;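 further: negative z-score means lost luminescence so less FERM oligomerization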
CYP2C19 activ: activators of human cytochrome P450 2C19 | P33261 | recombinant CYP2C19, luciferin-H EGE luminescence; stronger effect = higher value; 0 = fully inhibited enzyme, 1 = untreated enzyme | activation factor at 5 µM | 96,000 tested, under 10 active;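 active means activation factor of at least 2 at 5 µM in the primary screen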;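 further: 0 = wells with 2.5 mM tranylcypromine and 1 = vehicle-only wells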
Target sequence (P33261 whole entry, looked up): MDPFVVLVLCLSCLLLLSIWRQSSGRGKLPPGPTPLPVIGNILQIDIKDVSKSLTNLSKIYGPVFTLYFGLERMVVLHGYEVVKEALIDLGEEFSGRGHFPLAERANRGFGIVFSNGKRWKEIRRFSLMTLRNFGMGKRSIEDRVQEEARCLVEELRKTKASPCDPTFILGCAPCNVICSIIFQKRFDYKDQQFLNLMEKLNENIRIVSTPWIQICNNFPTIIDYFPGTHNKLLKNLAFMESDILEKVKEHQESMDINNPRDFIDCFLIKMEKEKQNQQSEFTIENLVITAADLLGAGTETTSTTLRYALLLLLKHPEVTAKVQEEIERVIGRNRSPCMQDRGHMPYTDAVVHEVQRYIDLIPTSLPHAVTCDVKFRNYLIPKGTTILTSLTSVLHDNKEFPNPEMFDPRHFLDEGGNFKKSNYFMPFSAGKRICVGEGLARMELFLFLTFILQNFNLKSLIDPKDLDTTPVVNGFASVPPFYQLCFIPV
CYP2C19 inh: inhibitors of human CYP2C19. AID 778. CYP2C19 Supersomes, luciferin-H EGE luminescence, 30 min. P33261. hit rate 21% among 96,000. inhibition, % at 5 µM;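 active means CYP2C19 inhibition above a set limit at 5 µM in the primary screen, cut at about 50% in these data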;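 further: plate controls were negative control wells for no effect and 2.5 mM tranylcypromine positive control for full effect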
CYP2C9 inh: inhibitors of human CYP2C9; P11712; CYP2C9 Supersomes, luciferin-H conversion, luminescence; inhibition, % at 5 µM; hit rate 20% among 96,000;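 active means blocking of liver enzyme CYP2C9 beyond about 50% at 5 µM, limit read from the data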
* hit, by the source's call; . = no result given. An excerpt weighted towards active compounds, which were near 28% of everything screened.

SMILES	CYP2C9 activ	PTK2B oligo ant	CYP2C19 activ	CYP2C19 inh	CYP2C9 inh
CC(C(=O)Nc1ccc2nccnc2c1)N1C(=O)C2C3C=CC(C3)C2C1=O (stereo not drawn)	1	.	1.1	-10	4
Cc1ccc(C(=O)OCc2cn3ccccc3n2)cc1	0.4	-0.03	0.2	83*	59*
CCCCCCn1c(SCC(=O)c2c(N)n(C)c(=O)n(C)c2=O)nc2ccccc21	0.3	-0.11	0.8	22	75*
COc1cc2c(cc1OC)C(c1ccc(-c3cc(Cl)ccc3Cl)o1)=NCC2	0.1	0.87	0.3	73*	89*
CCOC(=O)c1oc2ccccc2c1NC(=O)c1ccc(S(=O)(=O)N(C)C)cc1	0.5	1.6	0.9	13	48
CC1=C(C(=O)Nc2ccccc2)C(c2ccc3c(c2)OCO3)C2=C(CCCC2=O)N1 (stereo not drawn)	0.5	-0.86	0.3	66*	53*
COc1ccc(CN(CC2CCCO2)S(=O)(=O)c2ccc(C(=O)O)cc2)cc1OC (stereo not drawn)	1.1	2	1.1	-13	-12
O=C(NCc1cccs1)c1noc2c1CCCCC2	0.8	-0.12	0.9	5	20
CC(NC(=O)C1CCCN(C(=O)N(C)C)C1)c1ccccc1 (stereo not drawn)	0.5	1.8	0.7	29	53*
CC(C)COc1cc(=O)[nH]c(SCC(C)C)n1	0.9	-0.43	1	-1	11
O=C(O)c1cnc(-c2ccccc2)nc1Sc1ccccc1Cl	0.8	-1.1	1.1	-8	17
CCOC(=O)C1CCN(CC(O)COc2ccc(C(C)(C)C)cc2)CC1 (stereo not drawn)	0.6	-0.19	0.4	56*	40
CC1=NOC(=O)/C1=C/c1ccc(N(C)C)cc1	1	.	1.1	-15	3
CCc1ccc(C(=O)CSc2ncn[nH]2)cc1	0.7	-0.65	0.3	75*	31
CCOC(=O)c1c(N)sc(C(O)(C(F)(F)F)C(F)(F)F)c1-c1ccccc1	0	-0.89	0.1	90*	99*
Cc1cccc(OC(=O)c2cn(C)nc2C(F)(F)F)c1C	1	-0.31	0.7	34	-5
CCOc1cccc(-c2nnc3n2N=C(c2cc(OC)ccc2OC)CS3)c1	.	-0.85	.	.	.
C/C(=N\O)c1ccc2c3ccccc3n(C)c2c1	0.5	-0.7	0.7	34	55*
CS(=O)(=O)c1nc2ccccc2n1Cc1ccccc1	0.9	1.2	0.6	45	11
COc1ccc(OC)c(C2NC(=O)NC(C)=C2C(=O)Nc2ccc(C)cc2C)c1 (stereo not drawn)	0.8	0.42	0.6	44	24
O=C(OCC(=O)N1CCCC1)c1cccs1	1	0.04	1	5	-4
COC(=O)c1ccccc1NC(=O)Cn1cc2c(n1)CCC(C)C2 (stereo not drawn)	0.4	.	0.9	13	61*
O=C(O)C1CC1C(=O)N1CCN(c2ccc(Cl)c(Cl)c2)CC1 (stereo not drawn)	1.1	0.55	1	-2	-11
CCCc1cc(=O)[nH]c(SCc2cccc(C)c2)n1	0.6	-0.05	0.8	21	44
CC(=O)N1CCc2cc(S(=O)(=O)CCC(=O)NCc3cccs3)ccc21	1.1	1.4	0.9	11	-13
SMILES	CYP2C9 activ	PTK2B oligo ant	CYP2C19 activ	CYP2C19 inh	CYP2C9 inh
O=C(COc1ccc(S(=O)(=O)NC2CCCCC2)cc1Cl)NCc1ccc2c(c1)OCO2	0	-0.12	0.1	94*	98*
COc1ccc(S(=O)(=O)n2nc(-c3ccc(Cl)cc3)cc2N)cc1OC	0.2	.	0.2	83*	80*
CC(=O)N1CCN(S(=O)(=O)c2cccc(C(=O)Nc3ccc4c(c3)CCC4)c2)CC1	.	-0.24	.	.	.
CCN1CCN(C(=O)Nc2ccc(Cc3ccc(NC(=O)N4CCN(CC)CC4)cc3)cc2)CC1	1	0.7	1.1	-7	-5
CC(=O)Nc1ccc(Cc2ccncc2)cc1	0.1	-0.03	0	97*	87*
Cn1c(N)c(C(=O)CCl)c(=O)n(C)c1=O	1.1	.	1.1	-9	-6
COCCNCC#CCOc1ccc(OC)cc1	1	0.06	0.9	5	-2
Cc1ccc(NC(=O)c2ccc3ccccc3n2)nc1	0.7	-0.62	0.8	16	29
O=C1C2C3c4ccccc4C(c4ccccc43)[C@@H]2C(=O)N1c1nc(-c2ccccc2)cs1 (stereo partly drawn)	.	-0.11	.	.	.
